Several values for one entry are separate records, joined by “and”; a condition that tells them apart may be missing. Equal entries are not always repeated. Where a structure was tested more than once in an assay, its records may differ in their call. Activity calls are given as the source filed them. How the source made its calls: active means hit-call score of the fitted dose curve at least 0.9, where 1 is the maximum; inactive means score below 0.9.
Experiments:
[1] = read-out: Interleukin-1 alpha (IL1a), IL1A (gene 3552); test: BSK_LPS_IL1a: BioMAP Diversity Plus: LPS Assay for Interleukin-1 alpha (IL1a) Biomarker Activity (AID 2283080); settings: primary human HUVEC with PBMC; actives raise or lower the signal
Procedure, shortened: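 Readout is IL-1a level by ELISA, 24 h post-dose, fitted as gain or loss relative to DMSO. System: LPS-activated human primary co-culture of vascular endothelium and peripheral blood mononuclear cells, with parallel SRB total-protein cytotoxicity.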

[2] = read-out: Monocyte Chemoattractant Protein-1 (MCP1), CCL2 (gene 6347); test: BSK_LPS_MCP1: BioMAP Diversity Plus: LPS Assay for Monocyte Chemoattractant Protein-1 (MCP1) Biomarker Activity (AID 2283081); settings: primary human HUVEC with PBMC; actives raise or lower the signal;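 on AC50: co-culture stimulated with LPS; secreted MCP-1 protein quantified by ELISA in culture supernatant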
Procedure, shortened: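 Secreted MCP-1 read by ELISA at 24 h post-dosing in an LPS-activated co-culture of endothelial cells with peripheral blood mononuclear cells. Fits run in both directions, DMSO as baseline; parallel SRB staining tracks overt cytotoxicity.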

[3] = BSK_LPS_PGE2: BioMAP Diversity Plus: LPS Assay for Prostaglandin E2 (PGE2) Biomarker Activity (AID 2283082); settings: primary human HUVEC with PBMC; actives raise or lower the signal;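 on AC50: secreted prostaglandin E2 measured by ELISA in LPS-stimulated co-culture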
Procedure, shortened: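 Primary human endothelial cells and blood mononuclear cells, co-cultured with LPS, receive test chemical; PGE2 ELISA follows at 24 h, with SRB-stained parallel cultures flagging cytotoxicity.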

[4] = read-out: Macrophage colony-stimulating factor (MCSF), CSF1 (gene 1435); test: BSK_LPS_MCSF: BioMAP Diversity Plus: LPS Assay for Macrophage colony-stimulating factor (MCSF) Biomarker Activity (AID 2283083); settings: primary human HUVEC with PBMC; actives raise or lower the signal
Procedure, shortened: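 Bidirectional fitting against DMSO was applied to M-CSF levels read by ELISA at 24 h post-dose. The system pairs human umbilical vein endothelium with peripheral blood mononuclear cells; parallel SRB staining tracked cytotoxicity.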

[5] = read-out: Tissue Factor, F3 (gene 2152); test: BSK_LPS_TissueFactor: BioMAP Diversity Plus: LPS Assay for Tissue Factor Biomarker Activity (AID 2283084); settings: primary human HUVEC with PBMC; actives raise or lower the signal
Procedure, shortened: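 Compound was added to an endothelial cell/PBMC co-culture, and after 24 h tissue factor (CD142) was read by ELISA. Gain or loss of signal was fitted against a DMSO baseline, and parallel SRB staining (560 nm) tracked overt cytotoxicity.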

[6] = read-out: Tumor necrosis factor (Homo sapiens) (UniProt P01375); test: BSK_LPS_TNFa: BioMAP Diversity Plus: LPS Assay for Tumour Necrosis Factor alpha (TNFa) Biomarker Activity (AID 2283085); settings: primary human HUVEC with PBMC; actives raise or lower the signal;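 on AC50: TNFa protein level quantified by ELISA in the co-culture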
Procedure, shortened: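 ELISA-based TNFa endpoint in a human endothelial–PBMC co-culture sampled 24 h post-exposure. Curves were fitted in both directions using DMSO as baseline of activity.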

[7] = read-out: Vascular cell adhesion molecule 1 (VCAM1), VCAM1 (gene 7412); test: BSK_LPS_VCAM1: BioMAP Diversity Plus: LPS Assay for Vascular cell adhesion molecule 1 (VCAM1) Biomarker Activity (AID 2283086); settings: primary human HUVEC with PBMC; actives raise or lower the signal
Procedure, shortened: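 Measured by ELISA: VCAM-1 in LPS-activated HUVEC/PBMC co-cultures 24 h after treatment. Values reflect bidirectional fitting with DMSO as baseline.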

[8] = read-out: CD38, CD38 (gene 952); test: BSK_SAg_CD38: BioMAP Diversity Plus: SAg Assay for CD38 Biomarker Activity (AID 2283087); settings: primary human HUVEC with PBMC; actives raise or lower the signal
Procedure, shortened: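 Measures CD38 on a human endothelial/PBMC co-culture driven by SEB and TSST-1, 24 h after compound exposure, using ELISA with fluorescence detection; DMSO defines baseline for bidirectional curve fitting.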

[9] = read-out: CD40, CD40 (gene 958); test: BSK_SAg_CD40: BioMAP Diversity Plus: SAg Assay for CD40 Biomarker Activity (AID 2283088); settings: primary human HUVEC with PBMC; actives raise or lower the signal
Procedure, shortened: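 CD40 is measured by fluorescence ELISA in an endothelial/PBMC primary human co-culture at 24 h post-dose. Fitting is bidirectional, DMSO baseline. Parallel SRB staining (560 nm) flags cytotoxicity.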

[10] = read-out: Monocyte Chemoattractant Protein-1 (MCP1), CCL2 (gene 6347); test: BSK_SAg_MCP1: BioMAP Diversity Plus: SAg Assay for Monocyte Chemoattractant Protein-1 (MCP1) Biomarker Activity (AID 2283090); settings: primary human HUVEC with PBMC; actives raise or lower the signal
Procedure, shortened: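 Values derive from bidirectional fitting of ELISA-measured MCP1 against DMSO controls. Readings were taken 24 h after dosing human vascular endothelial cells co-cultured with peripheral blood mononuclear cells under superantigen stimulation.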

[11] = read-out: E-selectin (Homo sapiens) (UniProt P16581); test: BSK_SAg_Eselectin: BioMAP Diversity Plus: SAg Assay for Eselectin Biomarker Activity (AID 2283091); settings: primary human HUVEC with PBMC; actives raise or lower the signal
Procedure, shortened: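 Cell-surface E-selectin is read by ELISA at 24 h in the SAg co-culture of HUVEC and PBMC. Curves are fitted in both directions relative to DMSO. Parallel SRB total-protein staining tracks overt toxicity.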

[12] = read-out: Monokine induced gamma interferon (MIG), CXCL9 (gene 4283); test: BSK_SAg_MIG: BioMAP Diversity Plus: SAg Assay for Monokine induced gamma interferon (MIG) Biomarker Activity (AID 2283092); settings: primary human HUVEC with PBMC; actives raise or lower the signal
Procedure, shortened: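 ELISA readout of MIG/CXCL9; primary human umbilical vein endothelial cells co-cultured with peripheral blood mononuclear cells; 24 h post-dose; gain/loss fit vs DMSO baseline.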

[13] = BSK_SAg_PBMCCytotoxicity: PBMC Cytotoxicity Assessment in the BioMAP Diversity Plus: SAg Assay (AID 2283093); settings: primary human HUVEC with PBMC;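 further: PBMC viability measured as Alamar Blue reduction fluorescence at 546/580 nm; fitted both ways against DMSO so a hit may be loss or gain of signal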;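 on AC50: PBMC superantigen activated with SEB plus TSST-1 one hour after compound addition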
Procedure, shortened: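 Alamar Blue reduction (6 h, 546/580 nm) reports PBMC cytotoxicity after 90 h superantigen activation (SEB, TSST-1; 20 ng/mL final each) with 1 h compound pre-treatment. Gain or loss of signal fitted versus DMSO.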

[14] = read-out: Interleukin-8 (IL8), CXCL8 (gene 3576); test: BSK_SAg_IL8: BioMAP Diversity Plus: SAg Assay for Interleukin-8 (IL8) Biomarker Activity (AID 2283094); settings: primary human HUVEC with PBMC; actives raise or lower the signal
Procedure, shortened: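 Primary human endothelial cells with PBMC, exposed 24 h; IL-8 determined by ELISA, analysed bidirectionally relative to DMSO.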

[15] = BSK_SAg_Proliferation: Cell Proliferation Assessment in the BioMAP Diversity Plus: SAg Assay (AID 2283095); settings: primary human HUVEC with PBMC;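 further: relative cell number as total protein by SRB absorbance in sub-confluent culture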
Procedure, shortened: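 A human primary co-culture of umbilical vein endothelium and blood mononuclear cells receives compound; relative cell number is quantified at 96 h by SRB staining and 560 nm absorbance, with DMSO-referenced bidirectional curve fitting.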

[16] = BSK_SAg_SRB: Viability Assessment in the BioMAP Diversity Plus: SAg Assay (AID 2283096); settings: primary human HUVEC with PBMC;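 further: cells read one day after compound addition; hits may be either gain or loss of signal compared with DMSO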
Procedure, shortened: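 This overt-cytotoxicity endpoint quantifies protein in human endothelial/PBMC co-cultures at 24 h using SRB absorbance (560 nm) after trichloroacetic acid fixation. Values reflect signal change from the DMSO negative control, fitted bidirectionally.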

[17] = read-out: CD69, CD69 (gene 969); test: BSK_SAg_CD69: BioMAP Diversity Plus: SAg Assay for CD69 Biomarker Activity (AID 2283089); settings: primary human HUVEC with PBMC; actives raise or lower the signal;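 on AC50: cell surface CD69 protein quantified by ELISA with fluorescence detection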
Procedure, shortened: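 ELISA, fluorescence read-out: CD69 on human umbilical vein endothelial cell + PBMC co-culture, 24 h post-dosing. Gain or loss of signal fitted bidirectionally against DMSO baseline.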

Measured: AC50

Sequence of E-selectin (Homo sapiens) (P16581 whole entry, looked up): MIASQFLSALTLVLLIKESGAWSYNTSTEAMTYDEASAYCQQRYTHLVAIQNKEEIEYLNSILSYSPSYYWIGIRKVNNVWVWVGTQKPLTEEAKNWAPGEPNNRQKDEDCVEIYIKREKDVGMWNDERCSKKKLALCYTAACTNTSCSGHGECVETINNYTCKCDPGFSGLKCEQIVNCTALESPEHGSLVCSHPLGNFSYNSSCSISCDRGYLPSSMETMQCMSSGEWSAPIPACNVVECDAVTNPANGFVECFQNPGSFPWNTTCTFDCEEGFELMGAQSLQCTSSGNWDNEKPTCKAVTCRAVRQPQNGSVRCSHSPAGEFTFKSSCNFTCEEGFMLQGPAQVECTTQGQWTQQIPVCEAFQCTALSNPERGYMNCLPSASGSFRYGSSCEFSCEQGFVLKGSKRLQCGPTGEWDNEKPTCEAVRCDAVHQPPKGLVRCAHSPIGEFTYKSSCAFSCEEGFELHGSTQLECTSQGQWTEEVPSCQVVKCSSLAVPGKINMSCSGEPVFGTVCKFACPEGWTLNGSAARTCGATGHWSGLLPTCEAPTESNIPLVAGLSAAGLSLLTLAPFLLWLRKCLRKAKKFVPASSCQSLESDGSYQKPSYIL
Sequence of Tumor necrosis factor (Homo sapiens) (P01375 whole entry, looked up): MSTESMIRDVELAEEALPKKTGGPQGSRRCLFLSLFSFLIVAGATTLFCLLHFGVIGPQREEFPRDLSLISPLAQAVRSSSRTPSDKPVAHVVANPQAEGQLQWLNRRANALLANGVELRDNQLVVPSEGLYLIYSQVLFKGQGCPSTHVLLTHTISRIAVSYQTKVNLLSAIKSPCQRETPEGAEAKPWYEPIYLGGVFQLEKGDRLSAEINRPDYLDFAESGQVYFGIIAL

OCCCC(F)(F)C(F)(F)C(F)(F)F
not listed: [17]
inactive: all other assays above

O=S(=O)(OCCOC(F)(F)F)C(F)(F)F
not listed: [10] | [17]
inactive: all other assays above

FC(F)(F)C(F)(F)C(F)(F)C(F)(F)C(F)(F)C(F)(F)CCS
not listed: [10] | [17]
inactive: all other assays above

OCC(F)(F)C(F)(F)C(F)(F)C(F)(F)C(F)(F)C(F)(F)F
active: [8] 9.86 µM and 5.95 µM
not listed: [10] | [17]
inactive: all other assays above

O=C(O)C(F)(F)C(F)(F)C(F)(F)C(F)(F)C(F)(F)C(F)(F)C(F)(F)C(F)(F)C(F)(F)C(F)(F)C(F)(F)C(F)(F)F
active: [4] 20.4 µM and 21.6 µM | [9] 21.1 µM and 16.7 µM
not listed: [17]
inactive: all other assays above

FC(F)(F)C(F)(F)C(F)(F)C(F)(F)C(F)(F)C(F)(F)C(F)(F)C(F)(F)CCS
inactive: [1] | [2] | [3] | [4] | [5] | [6] | [7] | [8] | [9] | [17] | [11] | [12] | [13] | [14] | [15] | [16]
active: [5] 1.02 µM

O=C(Cl)C(F)(F)C(F)(F)C(F)(F)C(F)(F)C(F)(F)C(F)(F)C(F)(F)C(F)(F)F
inactive: [1] | [3] | [4] | [5] | [8] | [9] | [11] | [12] | [13] | [14] | [15]
active: [2] 45.7 µM and 47.4 µM and 54.8 µM | [5] 39.5 µM and 30 µM | [6] 54.8 µM and 48.8 µM and 47.2 µM | [7] 30 µM and 40.7 µM and 45.5 µM | [8] 39.6 µM and 30 µM | [9] 30 µM and 48.9 µM | [14] 42.7 µM | [16] 42.7 µM and 42.8 µM and 30 µM

OCC(F)(F)C(F)(F)C(F)(F)C(F)(F)C(F)(F)C(F)F
inactive: all assays above

CCCCNc1ccccc1
not listed: [10]
inactive: all other assays above

C=CC(=O)OCC(F)(F)C(F)(F)C(F)(F)C(F)(F)COC(=O)C=C
inactive: [3]
active: [1] 20.2 µM and 21.2 µM | [2] 17.3 µM and 19.4 µM | [3] 8.08 µM | [4] 21.4 µM and 21.3 µM | [5] 36.4 µM and 34.8 µM | [6] 18.3 µM and 18.1 µM | [7] 16.6 µM and 16.4 µM | [8] 17.6 µM and 20.6 µM | [9] 13.1 µM and 15.1 µM | [17] 14.5 µM and 17.3 µM | [10] 27.9 µM and 25.1 µM | [11] 15.5 µM and 15.3 µM | [12] 20.6 µM and 20.9 µM | [13] 28.9 µM and 30 µM | [14] 16.8 µM and 25 µM | [15] 8.2 µM and 8.47 µM | [16] 44.6 µM and 46.9 µM

C=C(C)C(=O)OCC(F)(F)C(F)(F)C(F)(F)F
not listed: [10]
inactive: all other assays above

C=CC(F)(F)C(F)(F)C(F)(F)C(F)(F)C(F)(F)C(F)(F)C(F)(F)C(F)(F)F
not listed: [1]
inactive: all other assays above

FC(F)(F)C(F)(F)CNCC(F)(F)C(F)(F)F
active: [4] 6.78 µM
inactive: [2] | [3] | [4] | [5] | [6] | [7] | [8] | [9] | [10] | [11] | [12] | [13] | [14] | [15] | [16]
